Assay results reported in article PMC4336329 (PLoS ONE, 2015).
Hit rate of the full screen: of about 310,000 compounds, about 14,000 (4.5%) showed an effect of 50% or more. Effects have a minus sign here. For the sample, strong results were picked, then their nearest neighbours and some compounds at random.

target: human ether-à-go-go-related gene (hERG) potassium channel (human, UniProt Q12809); experiment: primary screen, population patch clamp on CHO cells stably expressing hERG; higher = less effect of the substance
Sequence (Q12809 whole entry, looked up): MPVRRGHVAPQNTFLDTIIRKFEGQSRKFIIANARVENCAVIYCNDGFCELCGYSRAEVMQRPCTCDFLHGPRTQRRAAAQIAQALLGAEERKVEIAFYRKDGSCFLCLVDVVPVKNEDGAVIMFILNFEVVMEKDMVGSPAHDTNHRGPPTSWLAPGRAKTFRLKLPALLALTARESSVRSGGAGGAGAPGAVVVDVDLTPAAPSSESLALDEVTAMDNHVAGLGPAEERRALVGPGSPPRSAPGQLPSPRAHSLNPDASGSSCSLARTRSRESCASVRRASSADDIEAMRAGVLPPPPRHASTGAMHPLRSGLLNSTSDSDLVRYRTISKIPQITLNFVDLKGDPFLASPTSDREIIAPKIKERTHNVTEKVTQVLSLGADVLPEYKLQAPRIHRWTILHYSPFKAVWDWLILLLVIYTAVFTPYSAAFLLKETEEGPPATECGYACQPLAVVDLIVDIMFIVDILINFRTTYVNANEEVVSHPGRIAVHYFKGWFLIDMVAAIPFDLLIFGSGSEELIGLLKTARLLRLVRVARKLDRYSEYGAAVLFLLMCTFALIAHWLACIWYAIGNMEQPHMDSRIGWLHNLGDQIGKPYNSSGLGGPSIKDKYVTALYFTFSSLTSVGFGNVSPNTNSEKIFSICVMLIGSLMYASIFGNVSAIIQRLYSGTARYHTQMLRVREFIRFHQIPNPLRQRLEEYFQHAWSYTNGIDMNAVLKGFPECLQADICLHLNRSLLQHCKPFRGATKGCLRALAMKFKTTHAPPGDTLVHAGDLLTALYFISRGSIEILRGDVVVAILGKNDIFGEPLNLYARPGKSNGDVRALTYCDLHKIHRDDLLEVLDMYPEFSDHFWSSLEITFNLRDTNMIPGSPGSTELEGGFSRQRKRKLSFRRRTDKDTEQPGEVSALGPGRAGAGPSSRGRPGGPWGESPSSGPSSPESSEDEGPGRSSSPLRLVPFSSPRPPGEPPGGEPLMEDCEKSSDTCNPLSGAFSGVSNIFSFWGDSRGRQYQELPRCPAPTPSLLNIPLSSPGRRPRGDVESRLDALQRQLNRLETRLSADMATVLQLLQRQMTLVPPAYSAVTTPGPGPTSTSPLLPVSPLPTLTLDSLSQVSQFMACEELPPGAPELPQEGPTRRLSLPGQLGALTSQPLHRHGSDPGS
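Note: peak tail current of the secondary pulse compared with the same well before compound.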

SMILES	hERG current change (%, negative = inhibition) at 10uM [%]
CN1CCN(S(=O)(=O)c2ccc(Cl)c3ccccc23)CC1	-1.62
CCOc1ccc(NC(=O)CN2CCN(CC(=O)c3ccc(OC)c(OC)c3)CC2)cc1	-84.4
COc1ccc(C(=O)C2CCN(C(=S)Nc3ccc(F)cc3)CC2)cc1	-46.9
CCn1c(=O)cc(SCC(=O)N2CCN(C)CC2)c2ccccc21	6.22
COc1cc(NC(=O)COC(=O)CNC(=O)c2ccc(C)s2)cc(OC)c1	4.76
CCC(C)n1c(-c2cccs2)nc2nc3ccccc3nc21 (stereo not drawn)	-4.95
O=C(c1ccccc1)N1CCN(C(=S)NCc2ccc3c(c2)OCO3)CC1	-59.4
Cc1ccc(NS(=O)(=O)c2ccc(Cl)c(C(=O)Nc3ccccc3-c3nc4ccccc4[nH]3)c2)cc1C	17.2
Cc1sc2nc3ccc(NCc4ccco4)nn3c(=O)c2c1C	-21.7
COc1cccc(CNC(=O)C(C)n2nc(C)n3c(cc4occc43)c2=O)c1 (stereo not drawn)	7.17
CCOc1ccc(N2CC(O)(c3cccs3)[N+]3=C2CCCC3)cc1.[Br-] (stereo not drawn)	-69.7
COc1ccc(OC)c(CN2CCCC(CO)C2)c1 (stereo not drawn)	0.935
Fc1ccccc1CCNCc1ccccc1	5.42
COc1ccc(-c2cc3nc(C)cc(N)n3n2)cc1	3.53
CN(C)Cc1c(O)ccc2occ(C(=O)c3ccccc3)c12	-52.8
CC1CCN(C(=O)COC(=O)CCc2c[nH]c3ccccc23)CC1	9.1
Cc1c(NC(=O)c2ccco2)cccc1-c1nc2cccnc2s1	-45.8
COc1ccccc1CN1CCCC(C(=O)c2ccccc2OC)C1 (stereo not drawn)	-47.2
COc1ccccc1N1CCN(C(=O)COc2ccc(S(=O)(=O)NC(C)C)cc2)CC1	-4.64
CN(C)C1=NC[C@H](Cc2ccccc2)N1CCCCc1ccccc1	-71

SMILES	hERG current change (%, negative = inhibition) at 10uM [%]
Cc1ccc(C(C)C)c(OCCCNCc2cccnc2)c1.Cl	-37.5
CCN(CC(=O)Nc1ccc(OC)cc1)C(=O)c1cc2c(s1)CCCCC2	16.3
COc1ccc(OC)c(-c2nnc(SCC(=O)NC3CCCCC3)o2)c1	-59.8
Cc1cccc(NC(=O)c2cc(-c3ccc(C)s3)nc3ccccc23)n1	5.03
O/N=C/c1cccc[n+]1CCCCCC[n+]1ccccc1/C=N/O.[Br-]	20.1
O=C(c1cc(=O)[nH]c2ccccc12)N1CCN(c2cccc(C(F)(F)F)c2)CC1	-27.1
O=C(Nc1ccc2c(c1)OCO2)c1ccc(N2C(=O)c3ccccc3C2=O)cc1	-5.61
Cl.O=S(=O)(NCCN1CCOCC1)c1cccc(C(F)(F)F)c1	5.32
O=C(CN1CCN(C(=O)C2CCCO2)CC1)Nc1ccc(Br)cc1 (stereo not drawn)	-70
COc1cccc(O)c1CN1CCCC(C(=O)c2sccc2C)C1 (stereo not drawn)	-45.9
CN1CCN(CCCNC(=O)c2ccc(CS(=O)(=O)c3ccc(Br)cc3)o2)CC1	-10.3
COc1ccc(S(=O)(=O)NCC2CCCN(Cc3cn(C)nc3C)C2)cc1 (stereo not drawn)	8.1
COc1ccc(C)cc1S(=O)(=O)N1CCN(S(=O)(=O)c2cc(C(=O)O)ccc2C)CC1	3.86
COc1ccc(N2CCN(c3c(S(=O)(=O)c4ccccc4)cnc4ccc(OC)cc34)CC2)cc1	-17.7
COc1ccc(C)cc1NC(=O)C(=O)NNC(=O)c1ccco1	17.6
O=C(NC1CCCCC1)C(c1ccncc1)N(Cc1ccc(F)cc1)C(=O)c1ccccn1 (stereo not drawn)	-5.49
S=C1NC2(CCCCC2)Cc2ccccc21	12.4
CC(=O)N(C)c1ccc(NC(=O)N2CCOCC2)cc1	4.94
CCCN1CCN(C(=O)c2ccc(Sc3ccc(C)cc3)c(NC(C)=O)c2)CC1	-50.6
COc1ccc(C(CCN2CCCCC2)c2c(OC)cc(OC)c3c(-c4ccccc4)cc(=O)oc23)cc1 (stereo not drawn)	-55.1

SMILES	hERG current change (%, negative = inhibition) at 10uM [%]
C=CCOc1ccccc1/C=c1\sc2nc(-c3oc4ccccc4c3C)nn2c1=O	-8.15
Cc1ccc(OCC(O)CN2CC3(C)CC2CC(C)(C)C3)cc1.O=C(O)C(=O)O (stereo not drawn)	-53.6
O=C(Nc1ccccc1)c1ccccc1Oc1ccc(C(F)(F)F)cc1[N+](=O)[O-]	9.75
CCOC(=O)C1CCN(C(=O)c2cc3c(OC)c(OC)c(OC)cc3[nH]2)CC1	15.5
CCN1CCN(c2nc(Nc3ccccc3)nc(N)c2[N+](=O)[O-])CC1	-63
Nc1cc(-c2nn[nH]n2)ccc1F	11.6
Cl.OC(c1ccccc1)(C1CCCCC1)C(CN1CCOCC1)c1ccccc1 (stereo not drawn)	-12.5
CC1(C)Cc2c(sc3nc(NCCN4CCOCC4)n4ncnc4c23)CO1	-5.72
COc1ccc(OCC(=O)N2CCN(Cc3ccc4c(c3)OCO4)CC2)cc1	-12.2
Cc1ccc(C(=O)C2=C(O)C(=O)N(CCCN3CCOCC3)C23C(=O)N(C)c2ccccc23)o1 (stereo not drawn)	27.9
CCOC(=O)c1ccc(COC(=O)c2cc3ccccc3oc2=O)o1	-48.6
O=C(COc1ncnc2cc([N+](=O)[O-])ccc12)NC1CCCCC1	-2.76
Cc1ccc(C(=O)N/C(=C\c2ccco2)C(=O)NCCCN2CCOCC2)cc1C	-12.7
COc1ccc(S(=O)(=O)N2CCC(C(=O)NCc3cccc(OC)c3)CC2)cc1	-17.4
CCOC(=O)CSc1nsc(SCC(=O)OCC)c1C#N	-55.7
Cc1noc(C)c1CSc1nnc(-c2ccccc2)n1Cc1ccco1	-21.9
Cc1sc2ncnc(NCc3cccs3)c2c1C	-61.7
CN1CCc2c(C#N)c(N3CCOCC3)nc(NCC3CCCO3)c2C1 (stereo not drawn)	11.5
O=C(NCC(c1ccco1)N1CCc2ccccc2C1)C(=O)Nc1ccccc1F (stereo not drawn)	8.09
COc1ccccc1NC(=O)c1cc(=O)[nH]c2ccccc12	33.4
